Data on 14 compounds can be found in the supplement of paper PMC6089552.

In this experiment the test system is A673/TR/shEF. Nature of the experiment: cell viability (LOESS-normalised, relative to median of negative controls) (log2 ratio); higher = more viable cells (less compound effect), active = hit call of the paper (over 3 MAD below the median). Conditions: treatment time: 72 h. An outline of the steps: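 A673/TR/shEF Ewing sarcoma cells (1,500 per well, 384-well plates) were grown with or without doxycycline to induce EWS-FLI1 shRNA knockdown, starting 24 h before compounds. Library compounds at two or more concentrations, with DMSO controls, were added for three days. Cell viability was read by CellTiter-Glo luminescence on an Envision reader, then LOESS-corrected per plate, divided by the median of negative controls and log2-transformed. Hits were wells at least three median absolute deviations from the median of all screened wells.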

The mark [1] stands for this setting: 0.25 µM, library screen: screen1, EWS-FLI1 expression: high (no doxycycline).
[2] abbreviates: 0.25 µM, library screen: screen1, EWS-FLI1 expression: low (doxycycline-induced shRNA knockdown).
The mark [3] stands for this setting: 2.5 µM, library screen: screen1, EWS-FLI1 expression: high (no doxycycline).
Setting [4] is: 2.5 µM, library screen: screen1, EWS-FLI1 expression: low (doxycycline-induced shRNA knockdown).
[5] abbreviates: 0.25 µM, library screen: screen2, EWS-FLI1 expression: high (no doxycycline).
Setting [6] is: 0.25 µM, library screen: screen2, EWS-FLI1 expression: low (doxycycline-induced shRNA knockdown).
[7] abbreviates: 2.5 µM, library screen: screen2, EWS-FLI1 expression: high (no doxycycline).
[8] abbreviates: 2.5 µM, library screen: screen2, EWS-FLI1 expression: low (doxycycline-induced shRNA knockdown).

Hit rate of the full screen: of about 3,200 compounds, about 300 (9.4%) showed activity. This excerpt belongs to a sample that is enriched for actives.

With `Cc1ccc2cc3c(ccc4ccccc43)c3c2c1CC3`, the “cell viability (log2)” value runs as follows: under setting [1], 0.0577 (inactive); under setting [2], -0.00243 (inactive); under setting [3], 0.111 (inactive); under setting [4], 0.12 (inactive).
For `CC(C)Oc1cccnc1N(C)C1CCN(Cc2ccc(I)cc2)CC1`, the “cell viability (log2)” value is 0.0944 (inactive) under setting [5], 0.0215 (inactive) under setting [6], 0.21 (inactive) under setting [7] and 0.0697 (inactive) under setting [8].
Take `CC(C)N(C(=O)CCl)c1ccccc1`: the “cell viability (log2)” value is 0.0295 (inactive) under setting [1], 0.0848 (inactive) under setting [2], 0.154 (inactive) under setting [3] and 0.0575 (inactive) under setting [4].
Taken in the same sequence, the figures for `O=C(O)CNCP(=O)(O)O` were 0.0875 (inactive), 0.0822 (inactive), 0.124 (inactive) and 0.106 (inactive).
As to `NCC(O)c1cc(O)c(O)cc1F` (centres undefined), the “cell viability (log2)” value runs as follows: under setting [5], 0.233 (inactive); under setting [6], 0.183 (inactive); under setting [7], 0.0966 (inactive); under setting [8], 0.0732 (inactive).
As to `CC(=O)Oc1ccc(Cl)c2cccnc12`, the “cell viability (log2)” value reads like this: under setting [1], 0.106 (inactive); under setting [2], 0.136 (inactive); under setting [3], 0.0698 (inactive); under setting [4], 0.0992 (inactive).
Taken in the same sequence, the figures for `C[CH2][Hg][S]c1ccccc1C(=O)O` were -0.15 (active), -0.123 (inactive), -3.6 (active) and -2.98 (active).
On the same counts, the results for `CCCCOC(=O)c1ccccc1C(=O)OCCCC` are 0.118 (inactive), 0.0394 (inactive), 0.0831 (inactive) and -0.283 (inactive).
Taken in the same sequence, the figures for `CNc1ccccc1C(=O)O` were 0.0696 (inactive), 0.0258 (inactive), 0.131 (inactive) and 0.00755 (inactive).
On to `CC(=O)C1=C(O)[C@@H]2[C@H]3c4c[nH]c5cccc(c45)C[C@H]3C(C)(C)N2C1=O`, for which the “cell viability (log2)” value reads like this: under setting [1], 0.0498 (inactive); under setting [2], 0.042 (inactive); under setting [3], 0.0855 (inactive); under setting [4], 0.00492 (inactive).
In the case of `COc1cc2c(c(OC)c1OC)-c1ccc(OC)c(=O)cc1[C@@H](NC(C)=O)CC2`, the “cell viability (log2)” value is, setting by setting: (0.025 µM, library screen: screen2, EWS-FLI1 expression: high (no doxycycline)) 0.127 (inactive); (0.025 µM, library screen: screen2, EWS-FLI1 expression: low (doxycycline-induced shRNA knockdown)) 0.0363 (inactive); under setting [1], -4.23 (active); under setting [2], -0.935 (active); under setting [5], -3.33 (active); under setting [6], -0.503 (active). Moreover, the “cell viability (log2)” value reads like this: under setting [3], -4.18 (active); under setting [4], -0.869 (active); under setting [7], -3.21 (active); under setting [8], -0.472 (active); (25 µM, library screen: screen2, EWS-FLI1 expression: high (no doxycycline)) -3.45 (active); (25 µM, library screen: screen2, EWS-FLI1 expression: low (doxycycline-induced shRNA knockdown)) -0.515 (active).
Regarding `COc1ccc2c(c1O)-c1c(OC)c(OC)cc3c1[C@H](C2)N(C)CC3`, the “cell viability (log2)” value under setting [1] was -0.01 (inactive), the “cell viability (log2)” value under setting [2] is -0.0109 (inactive), the “cell viability (log2)” value under setting [3] is 0.111 (inactive) and the “cell viability (log2)” value under setting [4] is 0.131 (inactive).
Take `COc1cc2c(c(OC)c1OC)-c1ccc(O)c(=O)cc1C(NC(C)=O)CC2` (centres undefined): the “cell viability (log2)” value is 0.0964 (inactive) under setting [1], 0.0193 (inactive) under setting [2], -1.1 (active) under setting [3] and -0.493 (active) under setting [4].
Consider `COc1cc2c(cc1OC)C(=O)c1ccc(OC)c(OC)c1OCC(=O)C2`, for which the “cell viability (log2)” value by setting is: under setting [1], 0.0297 (inactive); under setting [2], 0.0329 (inactive); under setting [3], 0.104 (inactive); under setting [4], 0.0978 (inactive).
